Results: PubChem BioAssay (NCATS)
Inconclusive results are not listed. Calls of active or inactive are those of the source. Calls follow the shape of the dose curve; as a rule, active = well fitted inhibition curve with a large enough effect; inconclusive = small, poorly fitted or top-dose-only effect; inactive = flat fitted curve, though single readings scatter.

Assays:
Assay in all cases: qHTS profiling for inhibitors of Plasmodium falciparum proliferation (AID 504749); also: nearly all actives have a fitted effect of over 60% in size
Settings in all cases: P. falciparum in erythrocytes, SYBR Green DNA, 72 h; series mostly up to 28.7 µM
[1] = system: AS120
Procedure, shortened: (§1)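 Quantitative HTS: compounds pinned into medium, infected erythrocytes added (0.3% parasitemia, 2.5% hematocrit), 72 h culture at 37 C under 5% CO2. Saponin/Triton lysis with SYBR Green I, overnight RT, then fluorescence read.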

[2] = system: ATS189
Procedure, shortened: as §1

[3] = system: ATS95
Procedure, shortened: as §1

[4] = system: CP191
Procedure, shortened: as §1

[5] = system: CP237
Procedure, shortened: as §1

[6] = system: CP247
Procedure, shortened: as §1

[7] = system: CP265
Procedure, shortened: as §1

[8] = system: CP266
Procedure, shortened: as §1

[9] = system: CP268
Procedure, shortened: as §1

[10] = system: CP269
Procedure, shortened: as §1

[11] = system: CP305
Procedure, shortened: as §1

[12] = system: CP325
Procedure, shortened: as §1

[13] = system: DIV30
Procedure, shortened: as §1

[14] = system: ECU
Procedure, shortened: as §1

[15] = system: HB3
Procedure, shortened: as §1

[16] = system: P94_40
Procedure, shortened: as §1

[17] = system: PAD
Procedure, shortened: as §1

[18] = system: PC26
Procedure, shortened: as §1

[19] = system: PC49
Procedure, shortened: as §1

[20] = system: TAB113
Procedure, shortened: as §1

Measured: Potency

C[C@]12CC[C@H]3c4ccc(O)cc4CC[C@@H]3[C@H]1CC[C@@H]2OP(=O)(O)O
inactive: all assays above

N[C@@H](Cc1ccccc1)C(=O)O
inactive: all assays above

CN(C)[C@H]1C(=O)C(C(=O)NCN2CCCC2)=C(O)[C@]2(O)C(=O)C3=C(O)c4c(O)cccc4[C@](C)(O)[C@H]3C[C@H]12
inactive: all assays above
